“And” between values parts separate entries of the source, which are not always exact repeats. Equal values may be shown once.
Biological target: C-X-C chemokine receptor type 6 (Homo sapiens) (UniProt O00574)
Assay: APJ beta-arrestin recruitment blockade alongside CXCR6 – cell-based, DiscoveRx, panel, CHO-K1, counter-screen for CXCR6 antagonist project, SAR follow-up (AID 651598)
Details: CHO-K1 PathHunter beta-arrestin luminescence, antagonist mode; run 5, at 80 µM (top of the series)

Sequence of C-X-C chemokine receptor type 6 (Homo sapiens) (O00574 whole entry, looked up): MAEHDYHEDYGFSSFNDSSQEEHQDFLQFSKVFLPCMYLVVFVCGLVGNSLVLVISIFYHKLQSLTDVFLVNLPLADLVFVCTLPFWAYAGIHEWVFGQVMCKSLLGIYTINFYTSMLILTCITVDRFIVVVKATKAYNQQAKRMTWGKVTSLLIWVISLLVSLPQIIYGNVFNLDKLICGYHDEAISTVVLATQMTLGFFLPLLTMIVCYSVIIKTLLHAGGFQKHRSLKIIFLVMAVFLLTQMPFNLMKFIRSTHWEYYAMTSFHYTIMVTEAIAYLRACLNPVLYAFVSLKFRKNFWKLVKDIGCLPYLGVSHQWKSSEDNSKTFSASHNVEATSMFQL

COc1cc(C(=O)NC2CCN(CC(=O)Nc3ccccc3)CC2)cc(OC)c1OC
inhibition: 12%

COc1cc(C(=O)NC2CC3CCC(C2)N3CC(=O)Nc2ccccc2)cc(OC)c1OC (stereo not drawn)
inhibition: 45.3% and 9.45%

COc1cc(C(=O)NC2CC3CCCC(C2)N3CC(=O)Nc2ccccc2)cc(OC)c1OC (stereo not drawn)
inhibition: 85.4% and 45.2% and 22.2%
